UHRF1 binding: human UHRF1 methylated DNA binding inhibitors; Q96T88; UHRF1 binding to methylated oligo, TR-FRET; inhibition, % at 4.4 µM; 370,000 compounds, 0.75% hits; AID 687016; in the data active means inhibition above about 21%;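 further: UHRF1 SRA domain binding a hemimethylated CpG hairpin DNA probe; 0% = median of test compound wells and 100% = reference inhibitor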
rCAG binder: r(CAG) repeat RNA binding. inhibition, % at 3 µM. TO-PRO-1 dye displacement fluorescence. AID 651821. 370,000 compounds, 1.3% hits;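 active means inhibition above the plate cutoff, the mean of all test compounds on that plate plus 3 SD, cut at about 35% in these data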;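 further: 0% = DMSO alone and 100% = 100 µM mitoxantrone as full dye displacement; higher means more dye released from RNA so lower well fluorescence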
LEDGF integ inh: blocks HIV-1 LEDGF/p75-dependent DNA integration; inhibition, % at 3.7 µM; AID 743269; TR-FRET IN-LEDGF/p75 DNA integration, Eu/Cy5; 370,000 compounds, 0.64% hits;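 active means inhibition above the screen-wide mean plus 3 SD, cut at about 13% in these data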;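 further: signal is the Cy5 over europium emission ratio at 671 and 618 nm; 0% = plate median of compound wells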
PG9 Ab binder: small molecules binding HIV-1 gp120 antibody PG9; TR-FRET gp120-PG9 antibody binding; AID 624416; 360,000 compounds, 0.43% hits; inhibition, % at 6.7 µM; in the data active means inhibition above about 8.5%
MBD2 inh: inhibitors of human MBD2 binding to methylated oligonucleotide. TR-FRET. inhibition, % at 4.4 µM. 370,000 compounds, 0.31% hits. AID 686964; in the data active means inhibition above about 13%
DNMT1 block: inhibitors of human DNMT1. DNMT1 molecular beacon, Hinp1I cleavage, fluorescence. inhibition (reported as % activation of signal), % at 10 µM. 360,000 compounds, 0.83% hits; in the data active means inhibition above about 50%
IN multimer up: activates HIV-1 integrase multimerization in LEDGF counter-screen; activation, % at 7.7 µM; TR-FRET HIV-1 integrase multimerization, biochemical; shares compounds with LEDGF integ inh; 2,000 compounds, 17% hits; in the data active means activation above about 8.9%
TRFRET interf: counter-screen for LEDGF/p75 integration inhibitors: TR-FRET optical interference. shares compounds with LEDGF integ inh. TR-FRET optical interference counterscreen, HIV-1 IN multimerization. inhibition, % at 7.7 µM. 2,000 tested, under 10 active. AID 1053135;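 active means inhibition above the mean over all tested compounds plus 3 SD, which no compound reached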;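 further: 0% = integrase with antibodies and DMSO and 100% = antibodies without integrase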
IN-LEDGF confirm: LEDGF/p75-dependent HIV-1 integration inhibition, confirmation | shares compounds with LEDGF integ inh | TR-FRET LEDGF/p75-dependent HIV-1 integration, biochemical | inhibition, % at 3.7 µM | 2,000 compounds, 36% hits; in the data active means inhibition above about 14%
* marks the source's active call; other numbers are inactive results; . = no result given. In the library only some 3.5% were active in any assay of this set; here they are far more common.

SMILES	UHRF1 binding	rCAG binder	LEDGF integ inh	PG9 Ab binder	MBD2 inh	DNMT1 block	IN multimer up	TRFRET interf	IN-LEDGF confirm
Cc1cc(C)cc(CC(=O)N2CCC2(C)C(=O)NS(=O)(=O)c2cccc(OC(F)F)c2)c1 (configuration not stated)	-1	23	17*	1	0	0	0	-1	-3
O=c1c2c(-c3ccco3)csc2nc(SCc2cn3cccnc3n2)n1-c1ccccc1	32*	27	27*	3	7	30	2	-8	22*
C[C@@H](NC(=O)[C@@H]1CCCN1C(=O)[C@@H]1CCCN1C(=O)c1cccs1)c1ccccc1	0	0	-2	2	-2	.	.	.	.
Cn1c(=O)c2[nH]c(SCC(=O)NCCc3cccc(F)c3)nc2n(C)c1=O	2	6	-3	.	-1	.	.	.	.
CCOC(=O)CC[C@@H]1CC[C@]2(CCCN(C(=O)c3ccccc3)C2)O1	-3	0	-3	.	-3	.	.	.	.
CCOC(=O)[C@]12CCC=C1N(CCC1=CCCCC1)C(=O)[C@H](CC(=O)N1CCN(C(=O)c3ccco3)CC1)C2	-1	4	-2	0	-1	.	.	.	.
C[C@@H]1O[C@@H](O[C@@H]2[C@@H](O)[C@H](OCCc3ccc(O)c(O)c3)O[C@H](CO)[C@H]2OC(=O)/C=C/c2ccc(O)c(O)c2)[C@H](O)[C@H](O)[C@H]1O	9	8	87*	-2	5	7	37*	-184	88*
O=C(CN(C(=O)c1csnn1)c1ccc2c(c1)OCCO2)NCc1ccccc1	-1	2	26*	-1	-1	6	-2	9	-2
Clc1ccccc1OCCn1nnc2ccccc21	-1	1	29*	0	-4	0	0	-1	-2
Cc1c(C(=O)N2CCC(C)(C(=O)NS(=O)(=O)C3CC3)C2)oc2ccccc12 (configuration not stated)	0	2	2	1	2	0	.	.	.
O=C(c1ccncc1)N1CCN(C(=O)c2cccs2)CC1	-1	2	0	0	5	4	.	.	.
O=C(c1ccccc1)N1N=C(C(F)(F)F)CC1(O)c1ccccc1O (configuration not stated)	-3	5	0	-3	-1	2	.	.	.
CCN1CCN(c2cc(C)c3cc(NC(=S)N4CCOCC4)ccc3n2)CC1	-1	6	21*	-2	6	-1	0	-2	-6
Clc1cccc(C2CCN(Cc3nc(CC4CC4)no3)C2)c1 (configuration not stated)	0	-5	35*	-1	0	-2	0	2	0
COc1cc(C2C(C#N)=C(N)Oc3cc(N)ccc32)cc(OC)c1OC (configuration not stated)	-3	3	7	1	-1	-13	.	.	.
Cc1ccc(NC(=O)c2cc(NC(=O)CCC(=O)O)ccc2N2CCCCC2)cc1	3	11	-4	-1	4	3	.	.	.
CC(C)(C)C(=O)/C=C/Nc1ccccc1O	-10	4	15*	-2	-19	-5	3	-10	1
COC1=CC(=O)C(OC)=C(OC)C1=O	-6	1	1	-1	-7	-4	.	.	.
CC1(C)CC(=O)C2=C(C1)OC1=C(C(=O)CC(C)(C)C1)C2c1ccc(O)cc1O	-3	-106	17*	-1	-5	3	8	-40	-1
CCN(CC)S(=O)(=O)c1ccc(C(=O)OCC(=O)NCc2ccco2)cc1	-1	1	-5	3	-3	17	.	.	.
Cn1c(NC(=O)c2ccccc2)nc(Cc2ccccc2)c1-c1ccccc1	1	1	23*	.	-6	.	1	-3	31*
CC(C)C(=O)Nc1ccc2c(c1)nc(CCN1CCN(C)CC1)n2C	5	-4	13*	-1	0	-1	0	2	-3
CCOc1ccccc1OCC(=O)NNC(=O)Cn1cnc2c1c(=O)n(C)c(=O)n2C	-2	0	14*	0	-1	1	-1	5	3
O=C1c2c(O)cc(O)cc2O[C@H](c2ccc(O)c(O)c2)[C@H]1O	0	6	23*	1	-6	6	2	-8	12
COc1cc(C(=S)N2CCOCC2)ccc1OS(=O)(=O)c1ccc(C)cc1	1	1	20*	0	1	0	0	-1	-5
SMILES	UHRF1 binding	rCAG binder	LEDGF integ inh	PG9 Ab binder	MBD2 inh	DNMT1 block	IN multimer up	TRFRET interf	IN-LEDGF confirm
Cc1cc(O)c(Sc2ncn[nH]2)cc1NS(=O)(=O)c1ccc(Cl)cc1	0	5	6	-2	-5	0	.	.	.
Fc1ccc(CNc2ncccn2)cc1	2	0	14*	-2	-2	6	2	-9	-5
CC(=C1N=C(c2ccccc2)OC1=O)c1cccs1	4	5	19*	-1	1	.	0	0	-2
COC(=O)c1sc(N)c(C(=O)OC)c1COC(=O)[C@@H](NS(=O)(=O)c1cccc(Cl)c1)C(C)C	1	5	21*	0	1	-2	-2	12	-3
Cc1cc(Cl)cc(C)c1OCCCCN1CCOCC1	-1	-5	15*	1	-5	-1	-1	4	2
COc1ccc(-c2cc(C(=O)O)c3c(C)nn(-c4ccccn4)c3n2)cc1	-3	3	-1	0	1	.	.	.	.
O=C(C[C@H]1CC[C@H]2[C@@H](COC[C@@H](O)CN2S(=O)(=O)c2ccccc2)O1)N[C@@H]1CCN(Cc2ccccc2)C1	-1	0	1	0	-4	.	.	.	.
CC1CCCN(C(=O)c2ccc3c(=O)n4nc(Nc5ccccc5)sc4nc3c2)C1 (configuration not stated)	1	2	-3	-1	4	2	.	.	.
O=C1OC(Nc2cc(Br)cc3cccnc23)c2ccccc21 (configuration not stated)	6	14	54*	-8	-15	47	6	-28	74*
COc1ccc(CC2NCCC3=CC(=O)CCC32)cc1O (configuration not stated)	-1	10	0	-1	3	-5	.	.	.
Cc1ccccc1C(=O)Nc1ccc(S(=O)(=O)NCC2CCCO2)cc1 (configuration not stated)	0	2	15*	0	2	3	0	2	0
COCCn1c(SCC(=O)c2c(N)n(C3CC3)c(=O)[nH]c2=O)nnc1-c1ccc(Cl)cc1	1	1	9	0	-6	2	.	.	.
C[C@@H]1CN([C@H](C)CO)C(=O)c2cc(Br)cnc2O[C@@H]1CN(C)Cc1ccc(-c2ccccc2)cc1	0	3	1	-1	-1	-6	.	.	.

High-throughput results (PubChem BioAssay)
